Compound activity as filed in PubChem.
PME-1 primary: PME-1 inhibitors via competitive probe labeling, primary screen, biochemical, fluorescence polarization, FP-Rh probe, HTS; inhibition, % at 5.9 µM; recombinant PME-1; hit rate 0.53% among 320,000; Protein phosphatase methylesterase 1 (Homo sapiens), Q9Y570;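 active means inhibition above the campaign mean of all compounds plus 3 SD, cut at about 26% in these data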;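 further: competitive labeling of PME-1 active site by serine hydrolase directed probe; 0% = PME-1 with DMSO and 100% = wells lacking PME-1 enzyme; inhibitors block probe labeling so polarization falls and inhibition rises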
Target sequence (Q9Y570 whole entry, looked up): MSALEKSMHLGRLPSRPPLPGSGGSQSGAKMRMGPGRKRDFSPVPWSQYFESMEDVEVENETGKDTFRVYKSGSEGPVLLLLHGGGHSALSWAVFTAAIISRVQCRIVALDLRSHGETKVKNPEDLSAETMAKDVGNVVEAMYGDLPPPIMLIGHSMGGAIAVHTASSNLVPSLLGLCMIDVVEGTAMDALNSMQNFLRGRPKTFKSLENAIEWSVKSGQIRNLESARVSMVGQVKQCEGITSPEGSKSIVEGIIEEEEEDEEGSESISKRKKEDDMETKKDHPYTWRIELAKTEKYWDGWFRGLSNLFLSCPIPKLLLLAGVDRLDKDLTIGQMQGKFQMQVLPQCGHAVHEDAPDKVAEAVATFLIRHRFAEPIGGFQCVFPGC
PAFAH2 inh: PAFAH2 enzyme inhibitors, primary screen, biochemical, fluorescence polarization, human. Platelet-activating factor acetylhydrolase 2, cytoplasmic (Homo sapiens), Q99487. recombinant PAFAH2, FP-rhodamine activity probe. inhibition, % at 3.39 µM. hit rate 0.99% among 340,000;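 active means inhibition above the mean over all tested compounds plus 3 SD, cut at about 30% in these data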;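 further: inhibitors block probe labeling of enzyme so polarization drops; 0% = enzyme with DMSO and 100% = wells lacking PAFAH2 protein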
PAFAH1B3 inh: PAFAH1B3 enzyme inhibitors, primary screen, biochemical, fluorescence polarization, human; Platelet-activating factor acetylhydrolase IB subunit alpha1 (Homo sapiens), Q15102; recombinant PAFAH1B3, FP-rhodamine probe; inhibition, % at 3.39 µM; hit rate 0.28% among 340,000; AID 492972, 2010;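 active means inhibition above the screen-wide average of all tested compounds plus 3 SD, cut at about 25% in these data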;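 further: 0% = enzyme with DMSO only and 100% = wells lacking PAFAH1B3 protein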
pPAFAH inh: pPAFAH enzyme inhibitors, primary screen, biochemical, fluorescence polarization, human; AID 463082, 2010; recombinant pPAFAH, FP-rhodamine probe fluorescence polarization; hit rate 1.5% among 330,000; inhibition, % at 3.39 µM; Platelet-activating factor acetylhydrolase (Homo sapiens), Q13093;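 active means inhibition above the mean inhibition across the screen plus 3 SD, cut at about 25% in these data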;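 further: inhibitors block binding of the rhodamine activity-based probe so polarization drops; 0% = enzyme with DMSO and 100% = wells lacking pPAFAH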
Fam108B inh: mouse Fam108B serine hydrolase inhibitors, primary screen, counter-screen for RBBP9 inhibitor project, biochemical, fluorescence polarization; recombinant Fam108B, FP-Rh probe fluorescence polarization; inhibition, % at 9.51 µM; hit rate 0.33% among 300,000; AID 1947, 2009;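 active means inhibition above the screen mean inhibition plus 3 SD, computed separately per campaign, cut at about 18% in these data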;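 further: inhibitors lower polarization as less probe binds the enzyme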
PAFAH1B2 inh: PAFAH1B2 enzyme inhibitors, primary screen, biochemical, fluorescence polarization, human | Platelet-activating factor acetylhydrolase IB subunit alpha2 (Homo sapiens), P68402 | recombinant PAFAH1B2, FP-rhodamine activity probe | inhibition, % at 3.39 µM | hit rate 1.2% among 340,000 | AID 492953, 2010;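 active means inhibition above the mean of all tested compounds plus 3 SD, cut at about 24% in these data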;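 further: 0% = enzyme with DMSO and 100% = wells lacking PAFAH1B2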
Target sequence (P68402 whole entry, looked up): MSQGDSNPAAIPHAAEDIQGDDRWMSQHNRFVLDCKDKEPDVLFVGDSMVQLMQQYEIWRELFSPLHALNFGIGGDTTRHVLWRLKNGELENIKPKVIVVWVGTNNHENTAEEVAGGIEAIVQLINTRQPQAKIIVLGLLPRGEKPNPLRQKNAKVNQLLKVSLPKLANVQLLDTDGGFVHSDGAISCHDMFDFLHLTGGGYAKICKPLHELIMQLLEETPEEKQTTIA
PAFAH2 confirm: PAFAH2 enzyme inhibitors, confirmation, biochemical, fluorescence polarization, human. hit rate 65% among 2,300. shares compounds with PAFAH2 inh. inhibition, % at 3.39 µM. AID 493030, 2011. recombinant PAFAH2, FP-rhodamine activity probe;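 active means mean inhibition over three repeats above a set limit taken from the earlier primary screen, cut at about 30% in these data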;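 further: inhibitor blocks binding of rhodamine activity probe so polarization falls; 0% = enzyme with DMSO and 100% = wells lacking PAFAH2 protein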
The depositor's hits bear a star. In the library only some 2.8% were active in any assay of this set; here they are far more common.

How did Cc1ccc(/C=c2\sc3nc(-c4ccco4)nn3c2=O)o1 do in these assays?
PME-1 primary: -1.8; PAFAH2 inh: 39.1*; PAFAH1B3 inh: 9.5; pPAFAH inh: 19.9; Fam108B inh: -2.7; PAFAH1B2 inh: 4.7; PAFAH2 confirm: 1.1

What do the screens show for `COc1ccccc1C(=O)NCCC(=O)N1CCN(C(C)=O)CC1`?
PME-1 primary: 1.5; PAFAH2 inh: -1.0; PAFAH1B3 inh: 7.6; pPAFAH inh: 2.8; Fam108B inh: -1.6; PAFAH1B2 inh: -1.7

How did COc1ccc(CN(C)C(=O)c2cccc(S(=O)(=O)N3CCCc4ccccc43)c2)c(OC)c1OC do in these assays?
PAFAH2 inh: 9.6; PAFAH1B3 inh: 6.1; PAFAH1B2 inh: -0.1

How did FC(F)(F)c1ccc(C2Nc3cccc4cccc(c34)N2)cc1 do in these assays?
PAFAH2 inh: 9.8; PAFAH1B3 inh: 8.1; PAFAH1B2 inh: 6.5

How did CC(=O)Nc1cccc(NC(=O)Cc2cccs2)c1 do in these assays?
PME-1 primary: -4.2; PAFAH2 inh: 1.4; PAFAH1B3 inh: 8.8; pPAFAH inh: 10.5; Fam108B inh: -5.6; PAFAH1B2 inh: -2.0

What do the screens show for `Cc1ccc(CO/N=C/C2=C(Cl)c3ccccc3CC2)cc1`?
PME-1 primary: -8.1; PAFAH2 inh: -1.9; PAFAH1B3 inh: 2.9; pPAFAH inh: 2.5; Fam108B inh: -0.8; PAFAH1B2 inh: 5.3

What do the screens show for `CC(C)(C)c1ccc(/C=N/Nc2ccc(C(=O)O)cc2)cc1`?
PME-1 primary: 13.0; PAFAH2 inh: 15.8; PAFAH1B3 inh: 3.8; pPAFAH inh: 13.7; Fam108B inh: 2.9; PAFAH1B2 inh: 11.9

What do the screens show for `CC(OC(=O)c1cc(S(=O)(=O)N(C)C)ccc1N1CCCC1)C(=O)NCc1ccccc1` (configuration not stated)?
PME-1 primary: 4.6; PAFAH2 inh: -3.1; PAFAH1B3 inh: 5.9; pPAFAH inh: 0.8; Fam108B inh: -0.2; PAFAH1B2 inh: -0.2

Results for Cc1ccc(C(=O)O/N=C/C2=C(Cl)c3ccccc3CC2)cc1 ?
PME-1 primary: -2.6; PAFAH2 inh: 38.2*; PAFAH1B3 inh: 3.2; pPAFAH inh: 1.4; Fam108B inh: 0.9; PAFAH1B2 inh: 4.3; PAFAH2 confirm: 70.1*

What do the screens show for `Cc1nc(NC(=O)COC(=O)c2cc3c(s2)CCC(C)C3)c(Cl)cc1Cl` (configuration not stated)?
PME-1 primary: 0.5; PAFAH2 inh: 16.6; PAFAH1B3 inh: -1.5; pPAFAH inh: 9.9; Fam108B inh: -6.3; PAFAH1B2 inh: -3.3

What do the screens show for `O=C(OCC(=O)N1CCc2ccccc2C1)c1ccc(O)cc1`?
PAFAH2 inh: 46.8*; PAFAH1B3 inh: 11.1; pPAFAH inh: 2.9; PAFAH1B2 inh: 10.5; PAFAH2 confirm: 30.5*

How did Cc1ccccc1-c1nc2cc(Cl)ccc2c(=O)o1 do in these assays?
PME-1 primary: -3.8; PAFAH2 inh: 16.0; PAFAH1B3 inh: -4.7; pPAFAH inh: -4.2; Fam108B inh: 4.0; PAFAH1B2 inh: 0.0

What do the screens show for `Cc1cc(-c2cc(C(=O)Nc3ccccc3)on2)nc(NC2CCCC2)n1`?
PME-1 primary: -0.8; pPAFAH inh: 3.0; Fam108B inh: 2.0

Results for CC(C)c1ccc(NC(=O)COC(=O)C2CC3C=CC2C3)cc1 (configuration not stated) ?
PAFAH2 inh: 44.3*; PAFAH1B3 inh: -0.7; pPAFAH inh: 23.9; PAFAH1B2 inh: 2.3; PAFAH2 confirm: 23.9

What do the screens show for `Cc1cc(=O)[nH]c(SCc2ccccc2)n1`?
PME-1 primary: -0.2; PAFAH2 inh: 2.8; PAFAH1B3 inh: 4.9; pPAFAH inh: -1.5; Fam108B inh: 0.6; PAFAH1B2 inh: 0.2

What do the screens show for `CCOc1cc(C(=O)OCC(=O)c2c[nH]c3ccccc23)ccc1OCC(=O)N1CCOCC1`?
PME-1 primary: -1.1; PAFAH2 inh: 44.7*; PAFAH1B3 inh: 4.7; pPAFAH inh: 5.3; Fam108B inh: 0.8; PAFAH1B2 inh: -1.3; PAFAH2 confirm: 32.5*

Results for CCCCc1cc(=O)oc2cc(C)cc(OCC(=O)Nc3ccccn3)c12 ?
PME-1 primary: 8.6; PAFAH2 inh: -4.2; PAFAH1B3 inh: 0.5; pPAFAH inh: 0.2; Fam108B inh: 6.9; PAFAH1B2 inh: 7.7

Results for CN(C)c1ccc(C(=O)OCC(=O)c2ccc[nH]2)cc1 ?
PAFAH2 inh: 68.2*; PAFAH1B3 inh: 1.6; pPAFAH inh: 7.3; PAFAH1B2 inh: 2.4; PAFAH2 confirm: 68.0*

How did O=[N+]([O-])c1ccc(SCCc2ccncc2)cc1 do in these assays?
PME-1 primary: 6.2; PAFAH2 inh: 34.4*; PAFAH1B3 inh: 5.5; pPAFAH inh: 4.9; Fam108B inh: 4.7; PAFAH1B2 inh: 4.9; PAFAH2 confirm: 7.1

How did COc1ccc2cc(C(=O)C3CCCN(C(=O)C4=NN(C)C(=O)CC4)C3)ccc2c1 (configuration not stated) do in these assays?
PME-1 primary: -0.3; PAFAH2 inh: -3.2; PAFAH1B3 inh: 8.1; pPAFAH inh: 1.2; Fam108B inh: 3.4; PAFAH1B2 inh: 5.7

What do the screens show for `O=C(NC(Cc1ccccc1)c1nc2ccccc2[nH]1)C1CC(=O)N(c2ccc3c(c2)OCCO3)C1` (configuration not stated)?
PME-1 primary: 3.0; PAFAH2 inh: -13.0; PAFAH1B3 inh: 3.3; pPAFAH inh: 5.3; Fam108B inh: 1.4; PAFAH1B2 inh: 2.5

How did CC(=O)c1c(C)[nH]c(C(=O)OCC(=O)N2CCc3ccccc3C2)c1C do in these assays?
PME-1 primary: 1.0; PAFAH2 inh: 29.8*; PAFAH1B3 inh: 9.0; pPAFAH inh: 0.0; PAFAH1B2 inh: 2.8; PAFAH2 confirm: 21.7

What do the screens show for `CCc1ccc(NC(=O)C2CCCN(S(=O)(=O)c3cccs3)C2)cc1` (configuration not stated)?
PME-1 primary: 8.2; PAFAH2 inh: -3.0; PAFAH1B3 inh: -4.8; pPAFAH inh: 8.6; Fam108B inh: -5.8; PAFAH1B2 inh: 0.2

How did CCOc1cc(C(=O)OCC(=O)NC(C)c2ccccc2)ccc1OCC(=O)N1CCOCC1 (configuration not stated) do in these assays?
PME-1 primary: 4.5; PAFAH2 inh: 91.9*; PAFAH1B3 inh: 1.4; pPAFAH inh: 5.7; Fam108B inh: -0.3; PAFAH1B2 inh: 7.8; PAFAH2 confirm: 70.5*
